About 83,000 compounds went through this panel and 20% of them were active in at least one assay; those are over-represented in the sample as a whole.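 Results are percent growth after 48 hours of single-concentration exposure. 100 means growth as in untreated cells, lower positive values show inhibition; negative values down to -100 show cell death.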 Unmarked numbers belong to inactive results. Calls of active or inactive are those of the source. How the source made its calls: active means growth percent below 10; inactive means the rest.
Key:
Experiment in all cases: NCI-60 one-dose screen, 48 h (100 = growth as untreated, 0 = no growth, -100 = all killed)
Settings in all cases: 10 µM unless noted
[1] = tested on: SR leukemia
[2] = tested on: RPMI-8226 leukemia
[3] = tested on: OVCAR-8 ovarian
[4] = tested on: OVCAR-5 ovarian
[5] = tested on: OVCAR-4 ovarian
[6] = tested on: SK-OV-3 ovarian
[7] = tested on: IGROV1 ovarian
[8] = tested on: OVCAR-3 ovarian
[9] = tested on: HS 578T breast
[10] = tested on: NCI/ADR-RES ovarian
[11] = tested on: T-47D breast
[12] = tested on: BT-549 breast
[13] = tested on: MDA-MB-435 melanoma
[14] = tested on: SW-620 colon
[15] = tested on: MCF7 breast
[16] = tested on: HCT-116 colon
[17] = tested on: HCC-2998 colon
[18] = tested on: KM12 colon

Compound	growth [1]	growth [2]	growth [3]	growth [4]	growth [5]	growth [6]	growth [7]	growth [8]	growth [9]	growth [10]	growth [11]	growth [12]	growth [13]	growth [14]	growth [15]	growth [16]	growth [17]	growth [18]
Cc1cc(N/N=C/c2nc(-c3ccc(Cl)cc3)oc2C)c2cc(Cl)ccc2n1	-6.42% (active)	-35.5% (active)	10.4%	87.2%	-84.5% (active)	100%	66.3%	-34.3% (active)	73.1%	18%	77%	91.2%	-29.7% (active)	-69.3% (active)	-86.2% (active)	-47.1% (active)	103%	53.6%
CCOC(=O)C(C#N)C1CCCCC1 (stereo unspecified)	84.3%	99.1%	103%	99.8%	118%	109%	101%	96.9%	122%	98.5%	91.1%	90.1%	97.6%	106%	123%	99.4%	102%	107%
Cc1cc(=O)oc2cc(Oc3nc(-c4ccc(Cl)cc4)cn4c(-c5ccc(Cl)cc5)cnc34)ccc12	50.9%	93.7%	92.5%	94.6%	85.6%	103%	97.6%	107%	87.8%	78.8%	104%	89.4%	75.5%	66.7%	73.1%	92.1%	106%	81.2%
CCn1cc2c(cc1=O)-c1nc3ccccc3c3ccnc(c13)C2=O	15.1%	80.1%	55.2%	105%	80.7%	45.8%	70.2%	73.8%	94.4%	71.8%	56.8%	86.2%	63.3%	45.8%	29.6%	50%	78.8%	78.7%
Nc1c(C(=O)Nc2cccc3c2OCCO3)sc2nc3c(cc12)CN(Cc1ccccc1)CC3	35.5%	77.5%	87.7%	95.3%	74.5%	89.2%	60.7%	26.7%	66%	53%	68.2%	69.7%	6.47% (active)	47.6%	28.3%	45.4%	101%	59.4%
COc1ccc(-c2c(C)noc2-c2ccc(O)cc2O)cc1	31.1%	50.7%	99.9%	112%	76.4%	94.1%	87%	80.5%	106%	94.6%	86.9%	112%	87.1%	69.5%	67.6%	77.9%	111%	64.4%
COc1cccc(-c2nc3sccn3c2-c2ccnc(NCCCNS(=O)(=O)c3ccccc3)c2)c1	53.7%	-17.4% (active)	17.6%	92%	27.6%	79.2%	39.6%	38.7%	66.8%	12.7%	-8.88% (active)	2.07% (active)	38.5%	59%	46.2%	12.2%	67.4%	29.2%
CC/C(=C(\c1ccc(O)cc1)c1ccc(OCCN(C)CCN(C)C(=O)CCCCC(=O)c2c(C)[nH]c(/C=C3\N=C(c4ccc[nH]4)C=C3OC)c2C)cc1)c1ccccc1	9.77% (active)	63.1%	85.4%	108%	77.7%	123%	89.5%	89.4%	97.8%	97.4%	62.4%	91.5%	88%	88%	41.3%	56.3%	97%	68.6%
Cc1nn(-c2nc3ccccc3[nH]2)c2c1C(c1ccc3c(c1)OCO3)CC(=O)N2 (stereo unspecified)	14%	-18.4% (active)	36.9%	105%	65.1%	54.9%	21.3%	-24.3% (active)	38.2%	50.3%	45.6%	49.4%	5.5% (active)	10.8%	17.4%	6.24% (active)	63.6%	1.53% (active)
COc1ccc2nc3cc(Cl)ccc3c(NCCNCC(O)CO)c2c1 (stereo unspecified)	6.64% (active)	20.6%	23.3%	30.7%	30.5%	32.4%	19.8%	26.2%	49.6%	87.7%	21.7%	44.3%	28.3%	15.2%	9.17% (active)	9.6% (active)	44.8%	20.7%
COc1cccc(-c2cn3c(ccc4ccccc43)n2)c1	31.9%	31.8%	45.7%	52.7%	61.6%	45.7%	41.2%	16.7%	21.6%	15%	46.1%	37.8%	-25.6% (active)	26.2%	17.4%	40.6%	68.8%	34.6%
C=C1CC[C@@H]2[C@](C)(COC(C)=O)[C@H](OC(C)=O)CC[C@@]2(C)[C@@H]1CC(Nc1ccc(S(=O)(=O)Nc2nc(C)cc(C)n2)cc1)C1=CCOC1=O (stereo partly specified)	22.2%	2.24% (active)	62%	103%	65%	112%	81.5%	44.8%	99.8%	66.6%	68.8%	71.9%	67%	40%	40.3%	39.2%	100%	64.7%
C=C1CCC2C3(C)COC(c4ccccc4Br)OC3CCC2(C)C1C/C=C1/C(=O)OCC1OC(C)=O (stereo unspecified)	-40.9% (active)	-47% (active)	-36.2% (active)	-38.3% (active)	-62.2% (active)	52.7%	-9.12% (active)	-88.8% (active)	-30.9% (active)	-3.45% (active)	-68.9% (active)	-74.2% (active)	-38.6% (active)	-73.1% (active)	-68.9% (active)	-91% (active)	55.4%	-56.7% (active)
CCCCCCCCCCCCCCCC[N+]1(CC)CCCC1	-39.9% (active)	-54.7% (active)	-42.5% (active)	0.586% (active)	-4.99% (active)	-25.1% (active)	-76% (active)	-52.5% (active)	-8.22% (active)	85.8%	18.6%	-25.8% (active)	-60.6% (active)	-8.83% (active)	-18.2% (active)	-46.4% (active)	-59.5% (active)	-90.6% (active)
CN1CCN(Cc2ccc(NC(=O)c3[nH]ncc3Nc3ccnc4ccsc34)cc2)CC1	-12.5% (active)	19.2%	21.5%	18.1%	12.5%	34.7%	24.2%	22.6%	54.6%	93.5%	65.8%	63.1%	61.7%	20.6%	12.9%	10.1%	33%	12.3%
O=C1Nc2ccc(Br)cc2C12CC(c1ccccc1)=NN2 (stereo unspecified)	12.5%	28.3%	61%	82%	67.5%	48.4%	52.6%	24.1%	47%	40.8%	71.6%	47.8%	-21.1% (active)	18.6%	18.3%	22.9%	75.2%	30.6%
CCC(=O)OCc1cccc(OC)c1	116%	84.8%	98.2%	118%	94.6%	103%	81%	107%	101%	106%	95.3%	103%	97.7%	108%	105%	95.1%	101%	108%

From PubChem BioAssay (NCI)
